In PubChem BioAssay (NCATS):
Inconclusive results are not listed. A number with no mark means an inactive call. The source made the active and inactive calls. Calls come from the whole dose curve; as a rule, active = well fitted inhibition curve with a large enough effect; inconclusive = small, poorly fitted or top-dose-only effect; inactive = flat fitted curve, though single readings scatter.

Columns and labels:
[1] = Drug repurposing screens with cells derived from glioblastoma tumor samples (AID 1345199); conditions: GBM patient neurospheres viability, ATP luminescence, 48 h; note: nearly all actives have a fitted effect of over 40% in size
Procedure, shortened: (§1)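 Primary testing used CD133+ neurospheres from four GBM patients, seven concentrations, 48 h exposure and ATP-based viability; confirmation added three slower-growing patient lines.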

[2] = system: astro; test: as above; conditions: viability, ATP luminescence, 48 h; series mostly up to 45.9 µM
Procedure, shortened: as §1

[3] = at 45.9 µM (top of the series), tumour line B
[4] = at 45.9 µM (top of the series), tumour line D
[5] = at 46.1 µM (top of the series), tumour line C
[6] = at 46 µM (top of the series), tumour line A
% is set by controls: 0 for no effect and ±100 for the full control effect; potency is the fitted concentration of half-maximal effect.

Row | SMILES | activity, negative = cell killing [1, 3] [%] | activity, negative = cell killing [1, 4] [%] | activity, negative = cell killing [1, 5] [%] | Potency ([1]; tumour line A) | Potency [2] | activity, negative = cell killing [1, 6] [%] | activity, negative = cell killing ([1]; at 20 µM (top of the series), tumour line C) [%] | activity, negative = cell killing ([1]; at 21.2 µM (top of the series), tumour line B) [%] | activity, negative = cell killing ([1]; at 21.2 µM (top of the series), tumour line D) [%] | activity, negative = cell killing ([1]; at 21.3 µM (top of the series), tumour line A) [%]
1 | COc1ccc2c(=O)c(C)c(-c3ccccc3)oc2c1CN(C)C | -11.5 | -20.7 | -17.7 | 20 µM (active) | inactive | – | – | – | – | –
2 | O[C@@H]([C@H](O)[C@H](O)CBr)[C@H](O)CBr | -6.4 | -10.8 | 4.72 | – | inactive | -25.7 | – | – | – | –
3 | COc1ccc(C(=O)CCC(=O)O)c2ccccc12 | 0.841 | 1.24 | -26.3 | – | inactive | -50.8 | – | – | – | –
4 | CC(C)(C)NCC(O)CSc1nc(-c2ccc(C(N)=O)s2)cs1 (stereo not given) | -20.2 | -9.92 | -12.2 | 17.8 µM (active) | inactive | – | – | – | – | –
5 | CC(CC=O)CCCC(C)(C)O (stereo not given) | -11.5 | -18.7 | -24.1 | – | inactive | -27.2 | – | – | – | –
6 | CCCCO | -10.8 | 1.03 | 6.27 | – | inactive | -9.11 | – | – | – | –
7 | NCCCC[C@H](N)C(=O)O | -13.6 | 9.14 | 9.67 | – | inactive | -18.9 | – | – | – | –
8 | CC(C)(CO)[C@@H](O)C(=O)NCCCC(=O)O | 2.97 | -4.32 | -7.77 | – | inactive | -3.96 | – | – | – | –
9 | NC(=O)c1ccc[n+]([C@@H]2O[C@H](COP(=O)([O-])OP(=O)(O)OC[C@H]3O[C@@H](n4cnc5c(N)ncnc54)[C@H](O)[C@@H]3O)[C@@H](O)[C@H]2O)c1 | – | – | – | – | inactive | – | -16.9 | 8.41 | -3.83 | -22.7
10 | C=Cc1c(C)c2cc3nc(cc4[nH]c(cc5nc(cc1[nH]2)C(C)=C5CCC(=O)OC)c(CCC(=O)O)c4C)[C@@]1(C)C3=CC=C(C(=O)OC)[C@H]1C(=O)OC | -5.62 | -3.48 | -20.1 | – | inactive | -5.65 | – | – | – | –
11 | Cc1ncc(C[n+]2csc(CCOP(=O)(O)O)c2C)c(N)n1 | -1.8 | -1.97 | -10.8 | – | inactive | -17 | – | – | – | –
12 | CC[C@H](CC[C@@H](C)[C@H]1CC[C@H]2[C@@H]3CC=C4C[C@@H](O)CC[C@]4(C)[C@H]3CC[C@]12C)C(C)C | -10.4 | -2.23 | -13.1 | – | inactive | -16.4 | – | – | – | –
13 | O=C(O)CCC/C=C\C[C@@H]1[C@@H](/C=C/[C@@H](O)COc2cccc(C(F)(F)F)c2)[C@H](O)C[C@@H]1O | -0.927 | 2.71 | 3.43 | – | inactive | -17.8 | – | – | – | –
14 | NC(=O)[C@@H]1CCCN1C(=O)[C@H](Cc1cnc[nH]1)NC(=O)[C@@H]1CCC(=O)N1 | -8.63 | 6.97 | 5.62 | – | inactive | -26.1 | – | – | – | –
15 | CC(=O)O[C@@H]1CC2CCC1(C)C2(C)C (stereo not given in full) | -4.03 | -12.8 | -4.87 | – | inactive | -12.3 | – | – | – | –
16 | CC(=O)Oc1cccc(C(=O)O)c1OC(C)=O | -9 | -8.06 | -14.6 | – | inactive | -12.3 | – | – | – | –
17 | CO[C@H]1C=CO[C@@]2(C)Oc3c(C)c(O)c4c(O)c(cc(O)c4c3C2=O)NC(=O)/C(C)=C\C=C/[C@H](C)[C@H](O)[C@@H](C)[C@@H](O)[C@@H](C)[C@H](OC(C)=O)[C@@H]1C | -13.5 | -5.36 | -2.25 | – | inactive | -17.1 | – | – | – | –
18 | C=N[C@@H](C(=O)N[C@@H]1C(=O)N2[C@@H]1SC(C)(C)[C@@H]2C(=O)O)c1ccccc1 | -11 | -11.4 | -15.6 | – | inactive | -8.19 | – | – | – | –
19 | C=CCOc1ccc(CC(=O)O)cc1Cl | 0.88 | 1.11 | 0.211 | – | inactive | -23 | – | – | – | –
20 | FC(F)OC(Cl)C(F)(F)F (stereo not given) | -4.99 | -20.2 | -9.7 | – | inactive | -34.3 | – | – | – | –
21 | CC(=O)N[C@@H]1C(O[C@H]2O[C@H](C(=O)O)C(O)[C@H](O)[C@H]2O)[C@H](O)[C@@H](CO)O[C@H]1O[C@@H]1C(C(=O)O)O[C@@H](O[C@H]2[C@H](O)[C@@H](CO)OC(O)[C@@H]2NC(C)=O)[C@H](O)[C@H]1O (stereo not given in full) | -6.99 | -9.84 | -7.36 | – | inactive | -10.4 | – | – | – | –
22 | C[C@@H]1C/C=C/C=C/C=C/C=C/[C@H](O[C@@H]2O[C@H](C)[C@@H](O)[C@H](N)[C@@H]2O)C[C@@H]2O[C@](O)(C[C@@H](O)C[C@H]3O[C@@H]3/C=C/C(=O)O1)C[C@H](O)[C@H]2C(=O)O | -13.9 | -5.09 | -13.5 | – | inactive | -20.3 | – | – | – | –
